15 compounds from PubChem BioAssay AID2113 (National Center for Advancing Translational Sciences (NCATS), 2009) can be followed below.

Inconclusive results are not listed. Active and inactive are the calls of the source. The call rests on the fitted dose curve; in most records, active means well fitted curve in either direction with a large enough effect; inconclusive means small, poorly fitted or top-dose-only effect; inactive means no such curve, though single readings can be large or run the other way.

The target in this assay is Lysosomal alpha-glucosidase (Homo sapiens) (UniProt P10253). Description: Confirmation of Inhibitors and Activators of Human alpha-Glucosidase From Spleen Homogenate. As to conditions: alpha-glucosidase enzyme activity; series mostly up to 60.5 µM. An excerpt: NIH Chemical Genomics Center [NCGC]
NIH Molecular Libraries Probe Production centers Network [MLPCN]
Assay Submitter (PI): Wei Zheng
Alpha-glucosidase is responsible for hydrolysis of terminal, non-reducing 1,4-linked alpha-D-glucose residues with release of alpha-D-glucose. It is a lysosomal hydrolase that is required for the degradation of a small percentage (1-3%) of cellular glycogen in human. Deficiency of this enzyme results in glycogen-storage disease type II (GSDII), also referred to as Pompe disease, an autosomal recessive disorder. Structurally normal glycogen is accumulated in lysosomes and cytoplasm in affected patients, primarily in muscle tissues. Excessive glycogen storage within lysosomes may interrupt normal functioning of other organelles and leads to cellular injury. In turn, this leads to enlargement and dysfunction of the entire organ involved (eg, cardiomyopathy and muscle weakness).
It has reported that the improper folding and trafficking of alpha-glucosidase resultinged from the genetic mutations may account for a significant number of Pomrope patients. […] We optimized this alpha-glucosidase assay in 1536-well plate format for identifying the novel small molecule inhibitors with the structures other than the sugar analogs in order to develop the new pharmacological chaperones. In particular, this assay is directed towards discovering compounds active in a more natural setting, tissue homogenate, that may have been missed by screens of the purified enzyme under more stringent conditions. This assay attempted to confirm hits from the primary screening.
NCGC Assay Protocol Summary:
This is a fluorogenic enzyme assay with 4-methylumbelliferyl-alpha-D-glucopyranoside as the substrate and human spleen homogenate containing alpha-glucosidase as the enzyme preparation. Upon hydrolysis of this fluorogenic substrate, the resulting product, 4-methylumbelliferone (which excites at 365 nm and emits at 440 nm) can be detected by a fluorescence plate reader. Data were normalized to the controls for basal activity (without enzyme) and 100% activity (with enzyme). The AC50 values were determined from concentration-response data modeled with the standard Hill equation.
Assay buffer: 50 mM citric acid (titrated with potassium phosphate to pH 5.0), 0.01% Tween-20 (pH 5.0 is an optimal condition for this enzyme assay)
1536-well assay protocol for the alpha-glucosidase from human spleen homogenate:
(1) Add 2 ul/well spleen homogenate (1 ug)
(2) Add 23 nL compounds in DMSO solution. The final titration was 0.5 nM to 58 uM.
(3) Add 2 ul of substrate (1 mM final)
(4) Incubate at 37 C for 40 min
(5) Add 2 ul stop solution (1M NaOH and 1M Glycine mixture, pH 10)
(6) Detect the assay plate in a ViewLux plate reader (PerkinElmer) with Ex=365 nm and Em=440nm.
Keywords: Alpha-glucosidase, Pompe Disease, pharmacological chaperone, chaperone therapy, high throughput screening, alpha-glucosidase inhibitor, MLSMR, MLSCN, NIH Roadmap, qHTS and NCGC
Consider `CC(C)(C)c1cc(C=C(C#N)C#N)cc(C(C)(C)C)c1O`, for which the compound was called inactive. For the compound `CC(=O)Nc1ccc(OC(=O)c2ccccc2N)cc1`, the call was inactive.

On to `O[C@H]1[C@H](O)[C@@H](O)CN2CC[C@H](O)[C@H]12`, for which the compound was called inactive. Then `C/C(O)=C(/C#N)C(=O)Nc1cc(Br)ccc1Br`, with “inactive”; and `COc1ccc(Cc2nccc3cc(OC)c(OC)cc23)cc1OC`, with “inactive”. Take `OC[C@@H]1[C@@H](O)[C@H](O)[C@H]2[C@@H](O)CCN21`: the outcome was inactive. In the case of `CCOc1ccc2cc(C#N)c(=O)oc2c1`, the call was inactive. Regarding `Cc1cc(C(=O)CS(=O)(=O)c2ccc(F)cc2)cc(C)c1OC(=O)N(C)C`, the result was inactive.

With `O=C(O)c1ccccc1-c1c2cc(Br)c(=O)cc-2oc2[c]([Hg])c(O)c(Br)cc12`, the compound was called inactive. For the compound `C/C=C(/C)C(=O)O[C@H]1C(C)=C2C([C@@H]1OC(=O)CCCCCCC)[C@@](C)(OC(C)=O)C[C@@H](OC(=O)CCC)[C@@]1(O)[C@H]2OC(=O)[C@@]1(C)O` (stereo not given in full), the result was inactive. Regarding `Cc1cc(/C=C2\C(=O)NC(=O)N(c3ccc(F)cc3)C2=O)c(C)n1-c1ccc(C(=O)O)cc1`, the compound was called inactive.

With `O[C@@H]1[C@H](O)[C@H]2[C@@H](O)CCN2C[C@@H]1O`, the compound was called inactive. Take `CC(=O)[O][Hg][c]1ccccc1`: the compound was classed as inactive.

In the case of `Cc1cc(/C=C2/C(=O)NC(=O)N(Cc3ccco3)C2=O)c(C)n1-c1ccc(C(=O)O)cc1`, the result was inactive. As for `CCCCC/C=C\C/C=C\C/C=C\C/C=C\CCCC(=O)NCCCC(=O)O`, the outcome was inactive.
